Experimental data taken from PubChem BioAssay (EPA / NIEHS).
“And” between values parts separate entries of the source, which are not always exact repeats. Equal values may be shown once. The source made the active and inactive calls. Rule for the calls: active = hit-call score of the fitted dose curve at least 0.9, where 1 is the maximum; inactive = score below 0.9.

Assay: BSK_SAg_SRB: Viability Assessment in the BioMAP Diversity Plus: SAg Assay (AID 2283096);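 note: hits may be either gain or loss of signal compared with DMSO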
Conditions: primary human HUVEC with PBMC
Experimental: BSK_SAg is a cell-based, multiplexed-readout assay that uses umbilical vein endothelium and peripheral blood mononuclear cells, a human vascular primary cell co-culture, with measurements taken at 24 hours after chemical dosing in a 96-well plate.BSK_SAg_SRB is an assay component measured in the BSK_SAg assay. It measures protein content, a form of viability reporter, as detected with absorbance signals by Sulforhodamine staining technology.Data from the assay component BSK_SAg_SRB was analyzed into 1 assay endpoint. This assay endpoint, BSK_SAg_SRB, was analyzed with bidirectional fitting relative to DMSO as the negative control and baseline of activity. Using a type of viability reporter, gain or loss-of-signal activity can be used to understand changes in the signaling. Furthermore, this assay endpoint can be referred to as a primary readout, because this assay has produced multiple assay endpoints where this one serves a signaling function. To generalize the intended target to other relatable targets, this assay endpoint is annotated to the cell morphology intended target family, where the subfamily is cell conformation.
The levels of cell surface (or secreted, indicated by the prefix "s") biomarker endpoints were measured by ELISA. Overt cytotoxicity to cells in confluent adherent cultures (all systems other than the BT system) was assessed by measuring total protein levels using sulforhodamine B (SRB) staining in parallel cultures at the time of biomarker measurements, indicated as SRB endpoints. For proliferation assays for adherent cell types, individual cell types are cultured at sub-confluence and relative cell numbers quantified by SRB staining at time points optimized for each system (48 h: 3C and CASM3C systems; 72 h: BT and HDF3CGF systems; 96 h: SAg system). SRB was performed by staining cells with 0.1% SRB after fixation with 10% TCA and reading wells at 560 nm.Viability and proliferation of PBMC (T cells) was quantified by Alamar Blue reduction for the SAg and BT systems. For PBMC viability (referred to as PBMC Cytotoxicity within the assay endpoint names), cells were plated (75,000/well in a 96-well plate) and then chemical samples added for 1 h before addition of activators, SEB and TSST-1 (20 ng/mL final concentration each). Cells were incubated for 90 h. Then, Alamar Blue (20 uL/well) (Invitrogen, Cat DAL1100) was added for 6 h, and the plates were read with a fluorescence microplate reader at 546/580 nm (excitation/emission). For PBMC proliferation, cells were plated and activated as above but incubated for only 16 h prior to addition of Alamar Blue. Plates were read after 6 h.

| SMILES | outcome | AC50 |
| --- | --- | --- |
| CCCCCCCCCCC1CO1 (configuration not stated) | inactive | – |
| CCCCCCCCCCCCCCCCCC[N+](C)(C)C | – | 3.82 µM (active) |
| COc1ccccc1Oc1c(NS(=O)(=O)c2ccc(C(C)(C)C)cc2)nc(-c2ncccn2)nc1OCCO | inactive | – |
| CCCCCCC(O)CCCCCCCCCCC(=O)OC (configuration not stated) | inactive | – |
| Oc1cccc2ccccc12 | inactive | – |
| CCCCC(CC)COC(=O)C=Cc1ccc(OC)cc1 (configuration not stated) | – | 31 µM (active) and 35.2 µM (active) |
| COC(=O)/C=C\C(=O)OC | inactive | – |
| COc1cc(CNC(=O)CCCC/C=C/C(C)C)ccc1O | inactive | – |
| CC[N+](CC)(CC(=O)Nc1c(C)cccc1C)Cc1ccccc1 | inactive | – |
| CC(C)C1OCCN1CCOC(=O)NCCCCCCNC(=O)OCCN1CCOC1C(C)C (configuration not stated) | inactive | – |
| CCC(C)=NO | inactive | – |
| CN(C)c1ccc(C(c2ccccc2)c2ccc(N(C)C)cc2)cc1 | – | 12.6 µM (active) |
| OC(C(F)(F)F)(C(F)(F)F)C(O)(C(F)(F)F)C(F)(F)F | – | 26.9 µM (active) and 26.8 µM (active) |
| CC(C)CC(=O)CC(C)CC(C)C (configuration not stated) | inactive | – |
| O=C(C(=O)c1ccccc1)c1ccccc1 | inactive | – |
| O=[N+]([O-])c1cc(S(=O)(=O)Nc2ccccc2)ccc1Nc1ccccc1 | – | 29.3 µM (active) and 31.8 µM (active) |
| CN(C)CCC(c1ccc(Cl)cc1)c1ccccn1 (configuration not stated) | inactive | – |
| CCC[Si](OC(C)=O)(OC(C)=O)OC(C)=O | inactive | – |
| Sc1nc2ccccc2s1 | inactive | – |
| Cc1c(C(N)=O)cc([N+](=O)[O-])cc1[N+](=O)[O-] | inactive | – |
| Cc1cccnc1 | inactive | – |
| CC[N+](CC)(CC(=O)Nc1c(C)cccc1C)Cc1ccccc1 (tested in a mixture with another compound) | inactive | – |
| Cc1cc(-n2nc3ccc(Cl)cc3n2)c(O)c(C(C)(C)C)c1 | inactive | – |
| COc1ccc(C(=O)c2ccccc2O)c(O)c1 | inactive | – |
| CN(C)Cc1cc(C(C)(C)C)c(O)c(C(C)(C)C)c1 | inactive | – |
| CCCCCCCCCC/C=C/C1CC(=O)OC1=O (configuration not stated) | inactive | – |
| C1CN(CCOCCN2CCOCC2)CCO1 | inactive | – |
